In the library only some 3.5% were active in any assay of this set; here they are far more common.
BoNT A protease: BoNT A light chain protease inhibition. multiplex microsphere protease substrate cleavage, flow cytometry. inhibition, % at 10 µM. 360,000 compounds, 0.17% hits; note: plate controls were buffer without enzyme for full effect and enzyme alone for no effect
Anthrax LF prot: inhibitors of Bacillus anthracis lethal factor protease | P15917 | multiplex microsphere protease cleavage assay, LF | inhibition, % at 10 µM | 360,000 compounds, 0.12% hits; note: plate controls were buffer without enzyme for full effect and enzyme alone for no effect
Target sequence (P15917 whole entry, looked up): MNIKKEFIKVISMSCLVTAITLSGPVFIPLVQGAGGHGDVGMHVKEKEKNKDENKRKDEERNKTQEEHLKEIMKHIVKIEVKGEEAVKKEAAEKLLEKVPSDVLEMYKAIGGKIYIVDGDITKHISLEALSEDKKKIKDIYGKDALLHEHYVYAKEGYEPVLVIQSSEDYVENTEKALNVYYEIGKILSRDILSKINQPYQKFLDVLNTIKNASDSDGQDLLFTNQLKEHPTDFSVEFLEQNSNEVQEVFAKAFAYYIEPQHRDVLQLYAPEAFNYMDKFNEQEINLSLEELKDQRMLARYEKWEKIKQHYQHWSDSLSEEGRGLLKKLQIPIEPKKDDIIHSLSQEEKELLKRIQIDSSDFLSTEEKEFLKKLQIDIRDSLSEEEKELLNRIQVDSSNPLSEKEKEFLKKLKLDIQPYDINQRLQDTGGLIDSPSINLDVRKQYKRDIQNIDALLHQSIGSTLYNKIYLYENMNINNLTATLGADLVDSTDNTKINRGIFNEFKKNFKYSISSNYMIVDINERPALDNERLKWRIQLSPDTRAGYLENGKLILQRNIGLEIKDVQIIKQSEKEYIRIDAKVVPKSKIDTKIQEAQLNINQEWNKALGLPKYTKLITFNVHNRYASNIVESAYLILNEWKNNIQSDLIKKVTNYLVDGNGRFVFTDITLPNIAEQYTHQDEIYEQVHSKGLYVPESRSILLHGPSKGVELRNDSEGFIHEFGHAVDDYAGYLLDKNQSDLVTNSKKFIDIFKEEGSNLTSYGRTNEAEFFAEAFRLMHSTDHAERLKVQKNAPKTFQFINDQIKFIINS
BoNT F protease: blocks Botulinum neurotoxin F light chain protease. Multiplex microsphere protease cleavage assay, flow cytometry. inhibition, % at 10 µM. 360,000 compounds, 0.22% hits. AID 588497; in the data active = inhibition above about 35%, passing the limit was not always enough; inconclusive = no clear call, values can overlap the other calls; note: plate controls were buffer without enzyme for full effect and enzyme alone for no effect
Autofluor counter: flagged as autofluorescent in microsphere protease counterscreen; compound autofluorescence counterscreen, microsphere flow cytometry; stronger effect = higher value; fluorescence intensity (test concentration not listed); 360,000 compounds, 3.1% hits; in the data active = fluorescence intensity above about 16000; inconclusive = no clear call, values can overlap the other calls
Numbers without * were called inactive; ? = inconclusive. Cut-off read from the data, not from the text of the source, unless noted: active = inhibition above about 30%; inconclusive = no clear call, values can overlap the other calls; inactive = below that.

SMILES | BoNT A protease | Anthrax LF prot | BoNT F protease | Autofluor counter
CCOc1ccccc1CNC(=O)C1CCC(=O)N1C(C)C (stereo not given) | 2.9 | 0.2 | 6.8 | 22457*
Cc1cccc(NC(=O)N2CCC(c3nc4ccccc4o3)CC2)c1 | 0.0 | -6.1 | -1.7 | 9964
CCOc1c(C)cc(S(=O)(=O)NCc2ccccn2)c(C)c1C | -0.2 | 5.1 | ? | 4053
O=C1Nc2ccccc2/C1=C/c1cnc[nH]1 | 3.4 | -6.7 | -0.5 | 19606*
CCOP(=O)(OCC)c1nc(-c2cccc3ccccc23)oc1NCc1ccc(OC)cc1 | -2.2 | -3.7 | -10.7 | 5422
CCSc1nnc(NC(=O)/C=C/c2ccco2)s1 | 0.2 | -1.0 | -1.5 | 4651
Cc1noc(C)c1CSCC(=O)N(C)CC(=O)Nc1ccc(Cl)cc1 | -0.7 | 0.2 | 4.7 | 6200
COc1ccc(C2C(C(=O)OCC3CCCO3)=C(C)NC3=C2C(=O)CC(c2ccco2)C3)cc1O (stereo not given) | -0.5 | -2.4 | -1.1 | 23267*
Cc1cc(C(=O)Nc2ccc3c(c2)OCO3)cs1 | 0.3 | 1.2 | -11.8 | 10759
O=C(NCc1ccco1)c1ccc2sc([C@@H]3O[C@H](CO)[C@@H](O)[C@H]3O)nc2c1 | -0.9 | 2.8 | -3.0 | 3834
CN(C)CCNC(=O)c1ccccc1 | 2.3 | -17.9 | 4.5 | 20030*
CCOC(=O)c1ccc(NC(=O)Nc2ccc3c4c(cccc24)C(=O)N3CC)cc1 | -1.7 | 0.5 | -2.2 | 21257*
CN(C)C(CNC(=O)c1c(F)cccc1Cl)c1ccco1 (stereo not given) | 0.7 | 12.6 | 3.8 | 3468
CCS(=O)(=O)N1CCN(C(=O)COc2ccc(-c3ccccc3)cc2)CC1 | -0.2 | -21.4 | 0.2 | 22952*
Cc1ccc([C@H]2C[C@@H](O)[C@H](n3cc(-c4ccc(F)cc4)nn3)CN2C(=O)C2CCCCC2)cc1 | 0.1 | -0.4 | -2.2 | 3482
O=C(O)c1ccc(S(=O)(=O)N2CCC(c3nc(-c4ccccc4Cl)no3)CC2)cc1 | ? | -2.4 | -1.3 | 23179*
Cc1ccnc(NS(=O)(=O)c2ccc(-n3cccn3)cc2)c1 | 0.8 | 2.1 | 1.2 | 5318
CC(C)C[C@@H](COCc1ccc([N+](=O)[O-])cc1)N1CCN(C(=O)c2ccc(C(F)(F)F)cc2)CCC1=O | -0.2 | 0.7 | 0.0 | 5708
COc1ccc(-c2nnc3ccc(SCC(=O)NCc4ccco4)nn23)cc1 | -0.4 | 3.1 | 6.8 | 8467
COc1ccc(S(=O)(=O)NCCc2cn3nc(C)c(C)nc3n2)cc1F | 5.6 | 0.4 | -10.6 | 5435
CCNC(=O)C1CCCN(C(=O)c2ccccc2OC(F)(F)F)CC1 (stereo not given) | 0.1 | -10.8 | 5.5 | 3975
CCCOc1ccc(C(=O)N2CCN(c3ccc(NC(=O)CC)cc3Cl)CC2)cc1 | ? | 1.3 | -4.0 | 20982*
Cc1ccc(S(=O)(=O)NC(=O)c2cccn2C)cc1 | 0.4 | -0.2 | -0.9 | 16326*
Cc1cc(NC(=O)CSc2nnc(-c3ccco3)n2Cc2ccco2)no1 | 1.4 | -9.7 | 3.4 | 19201*
C=CCNC(=O)c1ccc(-c2nc(-c3ccc(Cl)c(Cl)c3)cs2)cc1 | ? | -3.7 | -3.1 | 22537*
SMILES | BoNT A protease | Anthrax LF prot | BoNT F protease | Autofluor counter
CC1(Oc2ccccc2)CCN(Cc2ccc(-c3ccccn3)cc2)C1 (stereo not given) | -0.2 | -6.2 | 1.4 | 2958
CCCc1nnc(NC(=O)Cn2c(=O)oc3ccccc32)s1 | 1.7 | 3.1 | -5.9 | 3642
CCOC1=C2[C@@H](CN(S(=O)(=O)c3ccc(C)cc3)[C@H]2c2ccccc2Cl)[C@H]2C(=O)N(C)C(=O)[C@H]2C1 | 0.1 | 5.0 | 0.7 | 5792
Cc1cccc2nc3c(nc12)-c1ccccc1C3=O | ? | -3.1 | ? | 3347
COc1ccc(S(=O)(=O)N2CCN(C(=O)c3c(C)nn(-c4ccccc4)c3C)CC2)cc1 | 0.3 | 1.2 | -4.6 | 3441
Cc1ccc(C(=O)NCC(=O)OCC(=O)Nc2ccc(Cl)cc2C(F)(F)F)cc1C | 5.0 | -0.5 | 38.3* | 2860
Cc1nn(-c2ccccc2)c(C)c1C(=O)OCC(=O)N1CCN(S(=O)(=O)c2ccccc2)CC1 | ? | -3.3 | 1.1 | 21834*
Cc1ccccc1OCc1nnc(SCC(=O)NCc2ccccc2)n1C | 0.0 | 3.0 | 1.1 | 3884
CCOC(=O)c1ccc(NS(=O)(=O)c2c(C)nc3sccn3c2=O)cc1 | -0.6 | -10.1 | -4.3 | 5794
O=C1c2ccccc2C(=O)N1CCc1nc(-c2ccncc2)no1 | 2.3 | -8.3 | 2.0 | 19470*
O=C(NCSC1=NCCS1)c1ccccc1 | -3.8 | 1.4 | -6.5 | 24719*
